Measured values reported in PubChem BioAssay (EPA / NIEHS).
Where “and” joins values, the source holds several entries; their conditions need not be identical. Equal entries are not always repeated. Records with an inconclusive call do not appear. Calls of active or inactive are those of the source. The calls were made as follows: active = hit-call score of the fitted dose curve at least 0.9, where 1 is the maximum; inconclusive = response in the unintended direction; inactive = score below 0.9.

Tests used:
[1] = TOX21_p53_BLA_p2_viability: Viability Assessment in the Tox21 HCT-116 p53 Agonism Beta-lactamase Assay, Phase 2 (AID 2283591);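 also: actives lower the ATP signal meaning cytotoxicity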
How it was run: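 Cytotoxicity readout: CellTiter-Glo ATP luminescence, 30 min at room temperature, after the beta-lactamase read. Cells were HCT116 exposed 16 h at 37C to compounds pin-transferred at 217-fold dilution from DMSO stocks.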

[2] = molecular target: Cellular tumor antigen p53 (Homo sapiens) (UniProt P04637); assay: TOX21_p53_BLA_p2_ratio: Tox21 HCT-116 p53 Agonism Beta-lactamase Assay, Ratio, Phase 2 (AID 2283592)
How it was run: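 Readout: blue/green (460/530 nm) FRET emission ratio after 2 h CCF4-AM loading at room temperature, excitation 405 nm. HCT116 p53 bla cells, 16 h compound exposure at 37C, 5% CO2; agonist direction fitted against DMSO baseline.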

[3] = TOX21_p53_BLA_p3_viability: Viability Assessment in the Tox21 HCT-116 p53 Agonism Beta-lactamase Assay, Phase 3 (AID 2283593);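 also: cells exposed to compound for 16 h before reading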
How it was run: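 Cellular ATP was quantified by CellTiter-Glo luminescence, read after 30 min at room temperature. Beforehand, HCT116 cells (4000/well) received compound 5 h post-seeding, 217-fold diluted from DMSO, then incubated 16 h at 37C.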

[4] = molecular target: Cellular tumor antigen p53 (Homo sapiens) (UniProt P04637); assay: TOX21_p53_BLA_p3_ratio: Tox21 HCT-116 p53 Agonism Beta-lactamase Assay, Ratio, Phase 3 (AID 2283596)
How it was run: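 Cells were seeded at 4000/well, rested 5 h at 37C, then dosed with DMSO compound solutions (217-fold dilution) for 16 h. CCF4-AM substrate was loaded for 2 h at room temperature, and the 460/530 nm emission ratio was fitted for gain of signal versus DMSO.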

[5] = TOX21_p53_BLA_p4_viability: Viability Assessment in the Tox21 HCT-116 p53 Agonism Beta-lactamase Assay, Phase 4 (AID 2283597);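 also: hits lower the luminescence signal meaning cytotoxicity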
How it was run: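 ATP content by CellTiter-Glo luminescence, 30 min RT, read after the beta-lactamase ratio step. Cells: HCT116, 4000/well, compound added after 5 h, exposure 16 h at 37C. Signal loss = reduced viability.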

[6] = molecular target: Cellular tumor antigen p53 (Homo sapiens) (UniProt P04637); assay: TOX21_p53_BLA_p5_ratio: Tox21 HCT-116 p53 Agonism Beta-lactamase Assay, Ratio, Phase 5 (AID 2283599)
How it was run: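 Beta-lactamase reporter ratio (blue 460 nm over green 530 nm, 405 nm excitation) after 2 h CCF4-AM loading, in HCT-116 cells exposed 16 h at 37 C to compounds pinned at 217-fold dilution. Increases relative to DMSO baseline scored.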

[7] = TOX21_p53_BLA_p5_viability: Viability Assessment in the Tox21 HCT-116 p53 Agonism Beta-lactamase Assay, Phase 5 (AID 2283600)
How it was run: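 ATP luminescence (CellTiter-Glo, 30 min, RT) served as the viability read-out, with loss of signal indicating cytotoxicity. Compounds in DMSO were pinned at a 217-fold dilution onto 4000 cells/well and incubated 16 h, 37C.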

[8] = molecular target: Cellular tumor antigen p53 (Homo sapiens) (UniProt P04637); assay: TOX21_p53_BLA_p4_ratio: Tox21 HCT-116 p53 Agonism Beta-lactamase Assay, Ratio, Phase 4 (AID 2283601)
How it was run: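 Signal is the blue/green (460nm/530nm) ratio of cleaved versus uncleaved CCF4-AM substrate, read after 2 h substrate loading. Cells were HCT116 carrying the p53-responsive beta-lactamase reporter, dosed 16 h at 37C, 5% CO2; CellTiter-Glo measured in parallel.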

[9] = molecular target: PGR (gene 5241) (UniProt P06401); assay: TOX21_PR_BLA_Followup_Antagonist_ratio: Tox21 HEK293 Progesterone Receptor (PR) Antagonism Beta-lactamase Follow-Up Assay, Ratio (AID 2283934);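 also: PR-UAS-bla HEK293T cells stimulated with 1 nM R5020 agonist for 16 hr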
How it was run: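 Readout is the blue/green (ch2/ch1) substrate cleavage ratio after 2 hours at room temperature, following 16 hr co-treatment of PR-bla HEK293T cells with compound and 1nM promegestone. Multiplexed CellTiter-Glo viability flags cytotoxicity; DMSO baseline.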

[10] = TOX21_PR_BLA_Followup_Agonist_viability: Viability Assessment in the Tox21 HEK293 Progesterone Receptor (PR) Agonism Beta-lactamase Follow-Up Assay (AID 2283935);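 also: signal loss means lower viability so actives are cytotoxic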
How it was run: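 Run multiplexed with the beta-lactamase FRET read, this endpoint measures ATP by CellTiter-Glo luminescence (30 min, room temperature). PR-UAS-bla HEK293T cells received compound 6 hr after plating and were then incubated 16 hr at 37C in 2% stripped serum.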

[11] = TOX21_PR_BLA_Followup_Antagonist_viability: Viability Assessment in the Tox21 HEK293 Progesterone Receptor (PR) Antagonism Beta-lactamase Follow-Up Assay (AID 2283936);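 also: cells exposed to compound with R5020 agonist for 16 h; hits lower the luminescence signal meaning cytotoxicity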
How it was run: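 PR-UAS-bla HEK293T cells in medium with 2% charcoal-stripped FBS were treated with compounds plus R5020 for 16 hr at 37C. After the beta-lactamase read, CellTiter-Glo was added to the same wells and luminescence read after 30 min at room temperature.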

[12] = molecular target: PGR (gene 5241) (UniProt P06401); assay: TOX21_PR_LUC_Followup_Antagonist: Tox21 HEK293 Progesterone Receptor (PR) Antagonism Luciferase Follow-Up Assay (AID 2283938);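 also: curve fitted upward as signal gain over DMSO baseline despite antagonist label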
How it was run: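 Luminescence from ONE-Glo reagent, measured after 30 min at room temperature, served as readout. Cells (HEK293 carrying PR-A-luc) had been treated 16 h at 37C with DMSO-dissolved compounds. Activity was fitted against DMSO controls.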

[13] = TOX21_PR_LUC_Followup_Antagonist_viability: Viability Assessment in the Tox21 HEK293 Progesterone Receptor (PR) Antagonism Luciferase Follow-Up Assay (AID 2283940)
How it was run: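 Viability counter-readout: cellular ATP measured by luciferase luminescence after 16 h compound exposure at 37C of HEK293-PR-A-luc cells, which had been cultured in charcoal-stripped serum and seeded 5 h beforehand.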

PGR (gene 5241), sequence (P06401 whole entry, looked up): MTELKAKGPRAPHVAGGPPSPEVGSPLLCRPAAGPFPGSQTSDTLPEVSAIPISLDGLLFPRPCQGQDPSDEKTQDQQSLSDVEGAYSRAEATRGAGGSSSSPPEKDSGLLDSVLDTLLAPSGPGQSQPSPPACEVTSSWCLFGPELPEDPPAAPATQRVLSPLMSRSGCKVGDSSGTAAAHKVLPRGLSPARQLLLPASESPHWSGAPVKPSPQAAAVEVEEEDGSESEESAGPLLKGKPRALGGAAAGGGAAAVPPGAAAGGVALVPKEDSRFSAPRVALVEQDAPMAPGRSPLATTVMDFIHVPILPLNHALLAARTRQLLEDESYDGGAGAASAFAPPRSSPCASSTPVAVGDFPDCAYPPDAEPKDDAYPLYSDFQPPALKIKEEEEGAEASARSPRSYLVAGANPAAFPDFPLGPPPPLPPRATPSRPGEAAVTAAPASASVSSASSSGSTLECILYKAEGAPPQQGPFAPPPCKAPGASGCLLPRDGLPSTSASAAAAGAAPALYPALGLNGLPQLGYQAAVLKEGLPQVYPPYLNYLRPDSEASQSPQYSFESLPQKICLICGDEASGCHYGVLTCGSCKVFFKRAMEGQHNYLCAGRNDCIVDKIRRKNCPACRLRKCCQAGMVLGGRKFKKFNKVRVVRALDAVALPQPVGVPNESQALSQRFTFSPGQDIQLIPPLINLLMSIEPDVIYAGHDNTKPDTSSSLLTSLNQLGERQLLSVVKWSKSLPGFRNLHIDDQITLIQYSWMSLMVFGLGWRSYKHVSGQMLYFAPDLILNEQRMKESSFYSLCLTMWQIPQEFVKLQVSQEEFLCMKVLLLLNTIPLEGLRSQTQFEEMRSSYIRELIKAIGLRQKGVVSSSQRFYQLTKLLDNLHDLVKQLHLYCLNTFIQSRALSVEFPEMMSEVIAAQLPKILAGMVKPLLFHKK
Cellular tumor antigen p53 (Homo sapiens), sequence (P04637 whole entry, looked up): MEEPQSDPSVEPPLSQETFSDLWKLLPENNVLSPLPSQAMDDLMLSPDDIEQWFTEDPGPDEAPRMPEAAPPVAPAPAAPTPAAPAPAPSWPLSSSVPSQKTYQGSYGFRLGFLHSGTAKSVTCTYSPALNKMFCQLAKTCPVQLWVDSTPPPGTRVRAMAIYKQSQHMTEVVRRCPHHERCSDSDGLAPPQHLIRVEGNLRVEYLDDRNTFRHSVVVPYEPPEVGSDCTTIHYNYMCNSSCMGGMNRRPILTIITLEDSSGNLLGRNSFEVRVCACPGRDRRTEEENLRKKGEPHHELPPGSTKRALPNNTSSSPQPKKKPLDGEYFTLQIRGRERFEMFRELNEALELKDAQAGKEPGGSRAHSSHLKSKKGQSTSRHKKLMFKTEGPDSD

Structure (SMILES): Cc1ccc(/C=N/n2c(-c3ccccc3)csc2=S)cc1
- outcome [1]: inactive
- outcome [2]: inactive
- outcome [3]: inactive
- outcome [4]: inactive
- outcome [5]: inactive
- outcome [6]: inactive
- outcome [7]: inactive
- outcome [8]: inactive
- AC50 [9]: 23 µM (active)
- outcome [10]: inactive
- outcome [11]: inactive
- outcome [12]: inactive
- outcome [13]: inactive

Structure (SMILES): CCN(CC)CCNC(=O)c1c(C)[nH]c(/C=C2\C(=O)Nc3ccc(F)cc32)c1C
- outcome [1]: inactive
- outcome [2]: inactive
- outcome [3]: inactive
- outcome [4]: inactive
- AC50 [5]: 17.7 µM (active)
- outcome [6]: inactive
- outcome [7]: inactive
- AC50 [8]: 37.1 µM (active)

Structure (SMILES): N#C/C(=C1/SC[C@@H](c2ccc(Cl)cc2Cl)S1)n1ccnc1
- outcome [1]: inactive
- outcome [2]: inactive
- outcome [3]: inactive
- outcome [4]: inactive
- outcome [5]: inactive
- outcome [6]: inactive
- outcome [7]: inactive
- outcome [8]: inactive
- AC50 [9]: 33 µM (active)
- outcome [10]: inactive
- outcome [11]: inactive
- outcome [12]: inactive
- outcome [13]: inactive

Structure (SMILES): CC1=C(/C=C/C(C)=C/C=C/C(C)=C\C=O)C(C)(C)CCC1
- AC50 [1]: 72.1 µM (active)
- outcome [2]: inactive
- AC50 [3]: 64.9 µM (active)
- AC50 [4]: 75.3 µM (active)
- AC50 [5]: 80.9 µM (active)
- AC50 [6]: 66.7 µM (active)
- AC50 [7]: 74.6 µM (active)
- outcome [8]: inactive

Structure (SMILES): COC(=O)C1=C(C)NC(C)=C(C(=O)OCC(C)=O)C1c1ccccc1[N+](=O)[O-] (stereo not drawn)
- outcome [1]: inactive
- outcome [2]: inactive
- outcome [3]: inactive
- outcome [4]: inactive
- outcome [5]: inactive
- outcome [6]: inactive
- outcome [7]: inactive
- outcome [8]: inactive
- outcome [9]: inactive
- outcome [10]: inactive
- outcome [11]: inactive
- AC50 [12]: 21.5 µM (active)
- outcome [13]: inactive

Structure (SMILES): O=c1cccccc1O
- outcome [1]: inactive
- outcome [2]: inactive
- outcome [3]: inactive
- outcome [4]: inactive
- outcome [5]: inactive
- outcome [6]: inactive
- outcome [7]: inactive
- outcome [8]: inactive

Structure (SMILES): CCC(=C(CC)c1ccc(O)cc1)c1ccc(O)cc1
- AC50 [1]: 38.3 µM (active)
- AC50 [2]: 7.14 µM (active)
- outcome [3]: inactive
- AC50 [4]: 7.64 µM (active)
- outcome [5]: inactive
- AC50 [6]: 17.7 µM (active)
- outcome [7]: inactive
- AC50 [8]: 7.47 µM (active)
- AC50 [9]: 23.7 µM (active)
- outcome [10]: inactive
- outcome [11]: inactive
- outcome [13]: inactive

Structure (SMILES): C=C1C(CCl)(CCl)C2(Cl)C(Cl)C(Cl)C1(Cl)C2(Cl)Cl (stereo not drawn)
- AC50 [1]: 50.6 µM (active) and 13.5 µM (active)
- AC50 [2]: 76.7 µM (active) and 35.7 µM (active)
- AC50 [3]: 45.6 µM (active) and 12 µM (active)
- AC50 [4]: 86.4 µM (active) and 20.9 µM (active)
- AC50 [5]: 67.2 µM (active) and 17.1 µM (active)
- AC50 [6]: 68.4 µM (active) and 24.1 µM (active)
- AC50 [7]: 45.6 µM (active) and 15.7 µM (active)
- AC50 [8]: 86.6 µM (active) and 36.1 µM (active)
- AC50 [9]: 23 µM (active)
- outcome [10]: inactive
- outcome [11]: inactive
- outcome [12]: inactive
- outcome [13]: inactive
